Screening results (PubChem BioAssay)
Rows were chosen to be rich in hits. Some 1.5% of all compounds tested hit in one or more screens of this group.
Glyco luc inh: increase of ERlucT glycosylation luciferase signal, primary screen, N-linked glycosylation inhibitor project, D54 ERlucT cells, luminescence, set 2 | AID 588692, 2011 | 360,000 compounds, 0.23% hits | D54 ERlucT glycosylation luciferase reporter, 24 h; percent of 100 nM tunicamycin response | reporter increase, % at 12.5 µM;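 active = mean luciferase reporter signal, scaled so untreated is 0 and the glycosylation-blocking control 100, at or above a set limit in every replicate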;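 also: luciferase carries N-glycosylation sites so blocking glycosylation raises the light; 0% = median of neutral control wells and 100% = median of 100 nM tunicamycin wells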
RAD52 anneal inh: RAD52 DNA annealing inhibitors, primary screen, biochemical, FRET, single point, set 2; DNA repair protein RAD52 homolog (Homo sapiens), P43351; recombinant RAD52 DNA annealing, FRET fluorescence; inhibition, % at 18.7 µM; 360,000 compounds, 0.46% hits;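 active = every replicate showing at least 50% inhibition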
RAD54 inh: inhibitors of human RAD54 branch migration, primary screen, biochemical, fluorescence, single point; RAD54 Holliday junction branch migration, FAM/BHQ fluorescence; inhibition, % at 10.4 µM; 360,000 compounds, 0.14% hits;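 active = mean normalized replicate activity at least 40 and at least half of replicates scoring 40 or more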;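 also: 0% = median of neutral control wells and 100% = median of positive control wells; inhibitors cause a drop in the FAM fluorescence signal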
miR122 inh: miR-122 Renilla sensor signal increase in Huh7, primary screen, miR-122 inhibitor project, cell-based, single point, plate reader | Huh7 miR-122 Renilla luciferase sensor, 48 h; neutral wells = 0, positive control = 100 | activation (reporter increase), % at 12.5 µM | 340,000 compounds, 0.3% hits | AID 602342, 2012;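 active = mean replicate activation score at least 90 and every replicate individually at or above 90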;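 also: higher luciferase means less miR-122 activity so hits act as miR-122 inhibitors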
NRP1-CendR mod: modulators of CendR peptide binding to NRP-1, primary screen, biochemical, fluorescence polarization, uHTS | Neuropilin-1 (Homo sapiens), O14786 | FAM-RPARPAR peptide binding to NRP-1 | inhibition, % at 25 µM | 360,000 compounds, 0.85% hits | AID 602438, 2012;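 active = inhibition or corrected inhibition above about 18%, plus a signal ratio from 0.5 to 1.5, limit read from the data, passing the limit was not always enough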
Target sequence (O14786 whole entry, looked up): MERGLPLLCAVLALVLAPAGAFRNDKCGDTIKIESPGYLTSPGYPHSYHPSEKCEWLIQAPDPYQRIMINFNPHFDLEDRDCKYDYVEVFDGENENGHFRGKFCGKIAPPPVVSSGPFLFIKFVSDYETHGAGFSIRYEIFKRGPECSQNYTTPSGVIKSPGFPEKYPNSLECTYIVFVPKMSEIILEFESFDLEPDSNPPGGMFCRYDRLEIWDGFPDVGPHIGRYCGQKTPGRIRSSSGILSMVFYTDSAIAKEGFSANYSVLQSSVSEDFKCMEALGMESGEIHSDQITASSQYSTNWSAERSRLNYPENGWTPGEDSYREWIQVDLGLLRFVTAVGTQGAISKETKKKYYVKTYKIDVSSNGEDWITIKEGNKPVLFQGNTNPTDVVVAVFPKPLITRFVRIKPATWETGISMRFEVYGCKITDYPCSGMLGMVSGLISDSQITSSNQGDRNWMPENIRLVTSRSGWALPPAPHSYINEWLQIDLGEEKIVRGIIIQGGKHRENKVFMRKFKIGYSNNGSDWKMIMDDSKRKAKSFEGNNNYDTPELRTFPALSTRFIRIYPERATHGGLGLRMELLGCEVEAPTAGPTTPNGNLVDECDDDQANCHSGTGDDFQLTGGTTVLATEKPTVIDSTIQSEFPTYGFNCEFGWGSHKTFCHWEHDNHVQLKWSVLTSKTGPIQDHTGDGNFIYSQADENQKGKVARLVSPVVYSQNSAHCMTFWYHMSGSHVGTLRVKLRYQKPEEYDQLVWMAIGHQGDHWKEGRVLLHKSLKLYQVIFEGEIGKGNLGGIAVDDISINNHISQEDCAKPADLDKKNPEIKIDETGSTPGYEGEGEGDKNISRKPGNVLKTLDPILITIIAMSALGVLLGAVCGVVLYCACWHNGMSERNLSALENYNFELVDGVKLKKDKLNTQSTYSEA
FID counter: compounds displacing fluorescent DNA intercalator, primary screen, artefact control for HCV NS3 helicase inhibitor project, biochemical, FID fluorescence; AID 1845, 2009; DNA fluorescent intercalator displacement; 290,000 compounds, 0.17% hits; inhibition, % at 7.9 µM; in the data active = inhibition above about 37%;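 also: 0% = vehicle and 100% = reference compound; higher means more ethidium bromide displaced from hairpin DNA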
Starred values were filed as active, the others as inactive; ? = inconclusive; · = not tested or not shown; ! = not active in a repeat; [ ] = dose if it differs, or a comment.

SMILES	Glyco luc inh	RAD52 anneal inh	RAD54 inh	miR122 inh	NRP1-CendR mod	FID counter
O=C(O)CS(=O)(=O)c1ccc(C(F)(F)F)cn1	1.7	-6.8	·	-3.3	35.9*	-2.1
COc1ccccc1N1C(=O)c2cccnc2C1=O	0.4	-20.5	-0.5	0.2	0.5	-6.3
COc1ccc(CN(C)C[C@@H]2OCCCC[C@@H](C)Oc3ccc(NC(=O)CCCN(C)C)cc3C(=O)N([C@@H](C)CO)C[C@H]2C)cc1	·	3.5	1.9	-5.0[16.7 µM]	·	·
Cc1ccc(S(=O)(=O)Nc2ccc3c(c2)C(=O)N([C@@H](C)CO)C[C@H](C)[C@H](CN(C)C(=O)NC(C)C)OCCCC[C@H](C)O3)cc1	·	4.8	-8.1	-2.6[16.7 µM]	·	·
O=C(CCc1ccc(S(=O)(=O)NCCc2ccccc2)cc1)NCc1ccc2c(c1)OCO2	-5.3	·	0.6	196.0*	5.4	-20.7
Cc1ccc2oc(=O)n(CCCOc3ccccc3C)c2c1	-3.4	-11.2	·	·	-0.4	-21.1
CCOc1ccccc1NC(=O)C(Sc1ccccc1)c1ccccc1 (configuration not stated)	-2.2	·	-7.5	-2.6	26.6*	-4.6
COCCNC(=S)Nc1ccc2nc(N3CCOCC3)cc(C)c2c1	1.4	9.8	5.0	0.2	5.8	-7.8
C[C@@H]1CN([C@H](C)CO)C(=O)c2cc(NC(=O)Cc3ccccc3)ccc2O[C@@H]1CN(C)C(=O)Nc1ccc(F)cc1	·	-16.9	-2.2	-4.8[16.7 µM]	·	·
C[C@@H]1CN([C@H](C)CO)C(=O)Cc2cc(NS(=O)(=O)c3ccc(Cl)cc3)ccc2O[C@H]1CN(C)C(=O)Nc1ccc(C(F)(F)F)cc1	·	26.6	-4.0	2.4[16.7 µM]	·	·
O=[N+]([O-])c1cccc(C=Nc2cc3c(cc2Br)OCCO3)c1	1.7	-2.6	·	·	27.3*	-2.1
CCC(C(=O)NC1CCN(C)CC1)c1ccccc1 (configuration not stated)	-1.4	-3.4	-9.8	·	52.8*	-2.2
CN(C)CCN(C(=O)c1ccc(S(=O)(=O)N(C)C)cc1)c1nc2cc3c(cc2s1)OCCO3	-0.3	-5.3	22.6	-7.8	1.7	3.7
Cc1ccc(S(=O)(=O)N2C[C@H](O)COC[C@@H]3O[C@H](CC(=O)NCC4CCCCC4)CC[C@H]32)cc1	·	54.3*	3.1	3.0[16.7 µM]	·	·
Cn1ncc2c(O/N=C(\N)c3ccc(C(F)(F)F)cc3)ncnc21	40.9*	0.7	2.2	-33.1	7.3	-7.3
NC(=O)c1c(NC(=O)C(=O)N2CCOCC2)sc2c1CCCC2	1.3	-10.6	-6.1	-5.0	31.6*	-22.4
COc1ccc2[nH]c(C)c(CN3CCCCC3)c(=O)c2c1	2.0	-12.2	·	·	31.7*	·
COc1ccc2c3c(n(C)c2c1)[C@@H](CO)N(Cc1nccs1)CC31CN(C(C)=O)C1	·	6.8	·	·	·	·
COc1ccc(NC(=O)N2C[C@@H]3N[C@H](C2)C3c2ccc(-c3cccc(OC)c3)cc2)cc1 (some centres not stated)	·	54.2*!	·	·	·	·
CS(=O)(=O)N(CC(=O)Nc1ccccc1-c1ccccc1)c1cccc(F)c1	-1.1	-1.4	-0.1	13.6	26.7*	-26.9
COc1ccc(OC)c(Nc2c3ccccc3nc3ccccc23)c1	9.6	33.7	32.2	17.8	-9.7	30.7
O=C(O/N=C1\CCS(=O)(=O)c2sccc21)c1ccccc1	-3.0	·	4.3	170.0*	8.0	-5.2
NC(=O)NCC#Cc1ccc2c(c1)[C@]1(C(=O)N2)[C@H](c2ccccc2OCCO)N2[C@H](c3ccccc3)[C@H](c3ccccc3)OC(=O)[C@H]2[C@@H]1C(=O)N1CCN(c2ncccn2)CC1	·	7.6	·	·	·	·
COC(=O)c1c(C(=O)OC)c(-c2ccccc2)n2c1CCC2	3.9	-10.6	2.5	3.6	38.3*	-14.2
Cc1ccc(S(=O)(=O)Nc2ccc3c(c2)CC(=O)N([C@@H](C)CO)C[C@@H](C)[C@H](CN(C)Cc2ccc(-c4ccccc4)cc2)O3)cc1	·	83.2*	1.1	-25.8[16.7 µM]	·	·
SMILES	Glyco luc inh	RAD52 anneal inh	RAD54 inh	miR122 inh	NRP1-CendR mod	FID counter
C[C@@]12C(=O)Nc3cc(F)c(F)cc3C(=O)N1[C@H]1c3ccccc3OC[C@@H]1[C@@H]2c1ccccc1	?	-3.2	-10.2	-9.1	3.5	·
Cc1cn([C@H]2C[C@H](O)[C@@H](CCC(=O)NCc3cccc4ccccc34)O2)c(=O)[nH]c1=O	-0.5	-2.7	-1.4	2.4	-3.9	·
C[C@@]12C(=O)Nc3ccc(F)cc3C(=O)N1[C@H]1c3ccccc3OC[C@@H]1[C@@H]2c1ccccc1	11.4	·	8.2	·	-3.0	·
Oc1c(Cl)cc(Cl)cc1/C=N/Nc1ncc(Br)cn1	-4.9	-2.2	5.4	-62.2	38.1*	0.0
NC(=O)[C@@H]1CCCNc2c(I)cc([N+](=O)[O-])cc2C(=O)N[C@@H](CCCN=C(N)N)C(=O)N[C@@H](CCCN=C(N)N)C(=O)N1	·	·	·	·	·	46.5*
Cc1ccccc1CN1[C@@H](Cc2ccccc2)COCCS1(=O)=O	-3.6	·	6.0	-6.5	25.6*	·
COc1ccc(-c2cc3c(=O)n(CC(=O)NC4CCN(Cc5ccccc5)CC4)ncn3n2)cc1	0.4	·	-3.5	-2.0	16.7	2.3
Cc1nc2c(OCCOc3ccccc3)cccn2c1N(C)C(=O)CCC1CCCC1	0.5	-11.9	0.6	-3.5	22.0	·
COc1ccccc1N(C(=O)CNC(=O)c1ccco1)C(C(=O)NC1CCCC1)c1ccco1 (configuration not stated)	-2.0	-7.6	·	1.0	17.9*	-30.5
